This is a sample that favours compounds with a hit; in the whole collection about 2.1% have one here.
YB-1 expr inh = YB-1 expression inhibition; 30,000 tested, 0.37% active; U2OS, qRT-PCR YB-1 vs CDIP delta delta Cp, 16 h; stronger effect = higher value; zero = DMSO, each unit about twofold; AID 434959; delta delta Cp (YB-1 minus CDIP) (test concentration not listed);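 active = delta delta Cp rounded down to an integer at or above 3, about 3 SD of DMSO wells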;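 also: higher means less YB-1 transcript or more CDIP transcript relative to DMSO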
U2OS ROS induce = raises reactive oxygen species in U2OS cancer cells; U2OS ROS induction, H2DCF-DA fluorescence; ROS induction (% of piperlongumine), % at 10 µM; 46,000 tested, 2% active; AID 624156; in the data active = ROS induction above about 79%, passing the limit was not always enough
Large screens that a line does not name were inactive.

C[C@H](CO)N1C[C@H](C)[C@H](CN(C)Cc2ccc3c(c2)OCO3)Oc2ccc(NS(=O)(=O)c3ccc(F)cc3)cc2CC1=O	none
O=C(CCS(=O)(=O)c1nc(-c2ccccc2)cc(C(F)(F)F)n1)Nc1ccc(Cl)cc1Cl	U2OS ROS induce 101 (no result: YB-1 expr inh)
CC(C)NNC(=O)c1ccncc1	none
CNS(=O)(=O)c1cc(-c2nnc(Nc3ccc4c(c3)OCO4)c3ccccc23)ccc1C	none
C[C@@H]1CCCCO[C@@H](CN(C)S(=O)(=O)c2cccs2)[C@@H](C)CN([C@H](C)CO)C(=O)c2cc(NS(C)(=O)=O)ccc2O1	none
Cc1noc(C)c1S(=O)(=O)Nc1ccc2c(c1)CC(=O)N([C@@H](C)CO)C[C@H](C)[C@H](CN(C)CC1CCCCC1)O2	none
CCN(CC)c1ncc2c(NCc3ccccc3)nc(SCc3ccccc3)nc2n1	U2OS ROS induce 129
CCCn1c(=N)c(C(=O)NC)cc2c(=O)n3cc(C)ccc3nc21	none (no result: YB-1 expr inh)
C=CCN(C(=O)CSc1nc2c(sc3ccccc32)c(=O)n1Cc1cccnc1)c1ccccc1	U2OS ROS induce 154 (no result: YB-1 expr inh)
C[C@H]1CN([C@@H](C)CO)C(=O)CCCn2nncc2CO[C@H]1CN(C)S(=O)(=O)c1cccs1	none
COc1ccc(S(=O)(=O)N(C)C[C@@H]2Oc3ccc(N(C)C)cc3CC(=O)N([C@H](C)CO)C[C@H]2C)cc1	U2OS ROS induce 96
O=C(NCc1ccccn1)c1cc(-c2ccccc2)on1	none (no result: YB-1 expr inh)
C[C@@H]1CN([C@H](C)CO)C(=O)Cc2cc(NC(=O)CCCN(C)C)ccc2O[C@@H]1CN(C)CC1CCCCC1	U2OS ROS induce 93
COc1ccc(NC(=O)Nc2ccc3c(c2)CC(=O)N([C@@H](C)CO)C[C@@H](C)[C@@H](CN(C)S(=O)(=O)c2cn(C)cn2)O3)cc1	U2OS ROS induce 90
C=CC(C)(C)C12CC3C(=O)NC(Cc4cnc[nH]4)C(=O)N3C1Nc1ccccc12 (centres undefined)	none
COCCOC(=O)N1C(=O)[C@@]2(c3cc(C#Cc4ccc(OC)cc4)ccc31)[C@H](c1ccccc1OCCO)N1[C@H](c3ccccc3)[C@H](c3ccccc3)OC(=O)[C@H]1[C@@H]2C(=O)N1CCc2cc(OC)c(OC)cc2C1	U2OS ROS induce 112
CNC[C@@H]1Oc2ccc(NC(=O)NC(C)C)cc2CC(=O)N([C@@H](C)CO)C[C@@H]1C	none
CCCNC(=O)[C@@]1(Sc2ccc(C)cc2)CC(=O)N(C2CCCCC2)[C@@H]1c1ccc(CO)cc1I	U2OS ROS induce 162
COc1ccc(/C=C2\CCc3ccccc3C2=O)cc1Cn1cccn1	none (no result: YB-1 expr inh)
O=[N+]([O-])c1ccc(N2CCN(S(=O)(=O)c3ccc(Cl)s3)CC2)cc1NCc1ccco1	none (no result: YB-1 expr inh)
C[C@@H]1CCCCO[C@@H](CN(C)S(=O)(=O)c2cccs2)[C@@H](C)CN([C@H](C)CO)C(=O)c2cc(NS(=O)(=O)c3ccc(Cl)cc3)ccc2O1	none
C[C@H](CO)N1C[C@H](C)[C@H](CN(C)CC2CCCCC2)Oc2ccc(NC(=O)CCCN(C)C)cc2C1=O	YB-1 expr inh 18
C[C@@H]1CCCCO[C@H](CN(C)S(=O)(=O)c2ccccc2)[C@@H](C)CN([C@H](C)CO)C(=O)c2cc(NC(=O)c3ccccc3)ccc2O1	none
C[C@@H]1CCCCO[C@@H](CN(C)S(=O)(=O)c2ccc(Cl)cc2)[C@@H](C)CN([C@H](C)CO)C(=O)c2cc(NS(=O)(=O)c3cccs3)ccc2O1	U2OS ROS induce 94.3
CC(C)NC(=O)N(C)C[C@H]1Oc2ccc(NC(=O)Nc3ccc4c(c3)OCO4)cc2CC(=O)N([C@@H](C)CO)C[C@@H]1C	none
C[C@@H]1CN([C@H](C)CO)C(=O)Cc2cc(NC(=O)Nc3cccc4ccccc34)ccc2O[C@H]1CN(C)CC1CCCCC1	none
C[C@H]1CN([C@@H](C)CO)C(=O)Cc2cc(NC(=O)CCC(F)(F)F)ccc2O[C@H]1CN(C)CC1CCCCC1	U2OS ROS induce 99
C=C1C(=O)O[C@H]2C1[C@H](OC(=O)/C(C)=C/CO)C/C(C)=C\CC[C@@]1(C)OC21 (some centres undefined)	none
O=C(Nc1ccc(Cl)cc1)c1sc2ccccc2c1Cl	none
C[C@@H]1CN([C@H](C)CO)C(=O)c2cc(NC(=O)Cc3ccccc3)ccc2O[C@H]1CN(C)Cc1ccc(Oc2ccccc2)cc1	none
COc1ccc(S(=O)(=O)N(C)C[C@H]2OCCCC[C@@H](C)Oc3ccc(NS(=O)(=O)c4cccs4)cc3C(=O)N([C@H](C)CO)C[C@@H]2C)cc1	none
C[C@@H]1CN([C@H](C)CO)C(=O)c2cccc(NC(=O)c3ccc(-c4nccs4)cc3)c2O[C@@H]1CN(C)Cc1ccc(-c2ccccc2)cc1	none
O=C(C1CC1)N1N=C(c2ccc(Cl)cc2)CC1(O)C(F)(F)F (centres undefined)	none (no result: YB-1 expr inh)
COc1ccc(S(=O)(=O)N(C)C[C@H]2Oc3c(NC(=O)Nc4c(C)noc4C)cccc3C(=O)N([C@H](C)CO)C[C@@H]2C)cc1	none
COC(=O)c1ccccc1NC(=O)c1c(C)nn(-c2ccccc2)c1-n1cccc1	U2OS ROS induce 126 (no result: YB-1 expr inh)
C=C1C(=O)OC2/C=C(\CO)C(OC(C)=O)C/C=C(/C)CC(OC(=O)/C(C)=C\CO)C12 (centres undefined)	YB-1 expr inh 4.73
CNC[C@@H]1Oc2ccc(NC(=O)c3ccncc3)cc2C(=O)N([C@@H](C)CO)C[C@H]1C	none
O=C(O)c1cnn2c(C(F)(F)F)cc(-c3ccco3)nc12	none (no result: YB-1 expr inh)
COc1cc(C)nc(OCCNS(=O)(=O)c2cc(C)ccc2C)n1	none (no result: YB-1 expr inh)
O=C(O)c1ccc(S(=O)(=O)N2CCCC3CCCCC32)cc1 (centres undefined)	none (no result: YB-1 expr inh)
COC(=O)c1cc(O)cc(OC)c1C(=O)c1c(O)cc(C)cc1O	U2OS ROS induce 94
COc1ccc(NC(=O)N(C)C[C@@H]2Oc3c(cccc3N(C)C)C(=O)N([C@H](C)CO)C[C@H]2C)cc1	none
O=S(=O)(Nc1ccc2c(c1)OC1(CCCCC1)O2)c1ccc2ccccc2c1	none (no result: YB-1 expr inh)
C[C@@H]1O[C@@H](Oc2cc(O)c3c(=O)c(-c4ccc(O)cc4)coc3c2)[C@H](O)[C@H](O)[C@H]1O	YB-1 expr inh 3.88
CN1C(=O)c2ccc(NC(=O)c3cccc4ccccc34)cc2C1=O	none
COc1ccc(NC(=O)N(C)C[C@H]2Oc3ccc(NS(=O)(=O)c4ccc(OC)cc4)cc3CC(=O)N([C@@H](C)CO)C[C@H]2C)cc1	none
COc1cc(Cl)c(C)cc1NC(=O)CN(C)S(=O)(=O)c1ccc(Br)cc1	none (no result: YB-1 expr inh)
COc1ccc(S(=O)(=O)N(C)CC(=O)Nc2ccccc2Br)cc1Cl	U2OS ROS induce 112 (no result: YB-1 expr inh)
CN1CCN(C(=O)CN(c2cc(C(F)(F)F)ccc2Cl)S(=O)(=O)c2ccccc2)CC1	none (no result: YB-1 expr inh)
Cc1ccc(N(C(C)C(=O)Nc2cccc(C(F)(F)F)c2)S(C)(=O)=O)cc1 (centres undefined)	none (no result: YB-1 expr inh)
C[C@@H]1CN([C@@H](C)CO)C(=O)c2cc(NC(=O)Cc3ccccc3)ccc2O[C@@H]1CN(C)Cc1ccc(-c2ccccc2)cc1	none
C[C@H]1CN([C@@H](C)CO)C(=O)c2cccc(NC(=O)c3cnccn3)c2O[C@H]1CN(C)C(=O)Nc1ccc(F)cc1	none
O=C(O)CCS(=O)(=O)c1nc(-c2ccccc2)cc(C(F)(F)F)n1	none (no result: YB-1 expr inh)
C[C@H]1CN([C@@H](C)CO)C(=O)Cc2cc(NC(=O)CCCCCC(=O)Nc3ccccc3N)ccc2O[C@H]1CN(C)C(=O)Nc1ccc2c(c1)OCO2	none
C[C@@H]1CN([C@H](C)CO)C(=O)Cc2cc(NS(=O)(=O)c3ccc(Cl)cc3)ccc2O[C@H]1CN(C)C(=O)Nc1ccc(F)cc1	none
C[C@@H]1CN([C@H](C)CO)C(=O)c2cccc(NC(=O)c3ccc(-c4nccs4)cc3)c2O[C@@H]1CN(C)Cc1ccc(C(=O)Nc2ccccc2N)cc1	U2OS ROS induce 214
COc1ccc(NC(=O)N(C)C[C@H]2Oc3c(cccc3N(C)C)C(=O)N([C@H](C)CO)C[C@@H]2C)cc1	U2OS ROS induce 79
C[C@@H]1CN([C@H](C)CO)C(=O)Cc2cc(NS(=O)(=O)c3cccs3)ccc2O[C@H]1CN(C)Cc1ccc(-c2ccccc2)cc1	U2OS ROS induce 96
COc1ccccc1C(=O)N1CCN(c2ccc([N+](=O)[O-])c(NCc3ccco3)c2)CC1	none (no result: YB-1 expr inh)
Cc1noc(C)c1S(=O)(=O)N(C)C[C@H]1Oc2c(NS(=O)(=O)c3cn(C)cn3)cccc2C(=O)N([C@@H](C)CO)C[C@H]1C	none
Cc1c(Cc2ccc(Cl)cc2)c(=O)n2c([nH]c3ccccc32)c1C#N	none (no result: YB-1 expr inh)
S=c1nn[nH]n1C1CC2CC1C1C=CCC21 (centres undefined)	none (no result: YB-1 expr inh)

Source: PubChem (Broad Institute)
